The full data set covers some 8,800 targets. This sample favours those with a hit. About 0.5% of all pairs of compound and target were hits. Unmarked numbers belong to inactive results.
Tests used:
Assay in all cases: log2 fold change, soluble protein after heating vs DMSO (PISA); higher = thermal stabilisation; K562 lysate, 10 uM; active = over 0.2 and 3.5 SD of the protein, either way, in both replicates (recomputed)
[1] = compound: CN1CC[C@H](c2c(O)cc(O)c3c(=O)cc(-c4ccccc4Cl)oc23)[C@H](O)C1 [alvocidib]
Procedure, shortened: (§1)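 K562 pellets were dounce-homogenised in PBS pH 7.4 with 1 mM MgCl2, and the crude extract at 1 mg/mL protein was treated with 10 μM compound for 30 min. Aliquots were heated for 3 min across 48°C-58°C, pooled, and brought to 0.5% NP-40 at 4°C; soluble protein was the supernatant after 21,000xg for 90 min. Soluble protein was quantified by TMTpro 16plex LC-MS/MS with channel sums equalised, and reported as log2 fold change in thermal stability against DMSO controls, with values from duplicates.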

[2] = compound: CN1CCc2c(c3ccccc3n2Cc2ccc(C(=O)NO)cc2)C1 [Tubastatin A]
Procedure, shortened: as §1

[3] = compound: CNC(=O)C1=CC=CC=C1NC2=NC(=NC=C2Cl)NC3=C(C=C(C=C3)N4CCOCC4)OC
Procedure, shortened: as §1

[4] = compound: CNC(=O)c1ccc(Nc2ncc(C(F)(F)F)c(NCc3nccnc3N(C)S(C)(=O)=O)n2)cc1 [defactinib]
Procedure, shortened: as §1

[5] = compound: CNc1nc(-c2ccc3c(N)n[nH]c3c2)cc(N2C[C@@H](C(=O)NC3CCCCC3)CC[C@H]2C)n1
Procedure, shortened: as §1

[6] = compound: COC(=O)N[C@@H](C)CNc1nccc(-c2cn(C(C)C)nc2-c2cc(Cl)cc(NS(C)(=O)=O)c2F)n1 [encorafenib]
Procedure, shortened: as §1

[7] = compound: COC(=O)[C@H](CCSC)NC(=O)C1=C(C=C(C=C1)NC[C@H](CS)N)C2=CC=CC=C2
Procedure, shortened: as §1

[8] = compound: COc1cc(Nc2ncc3c(n2)-c2ccc(Cl)cc2C(c2c(F)cccc2OC)=NC3)ccc1C(=O)O [alisertib]
Procedure, shortened: as §1

[9] = compound: COc1cc2ncnc(Nc3ccc(F)c(Cl)c3)c2cc1OCCCN1CCOCC1 [gefitinib]
Procedure, shortened: as §1

[10] = compound: CS(=O)(=O)N1CCN(Cc2cc3nc(-c4cccc5[nH]ncc45)nc(N4CCOCC4)c3s2)CC1 [pictilisib]
Procedure, shortened: as §1

[11] = compound: C[C@@H](Oc1cc(-c2cnn(C3CCNCC3)c2)cnc1N)c1c(Cl)ccc(F)c1Cl [crizotinib]
Procedure, shortened: as §1

[12] = compound: C[C@H](C1=CC=C(C=C1)C(=O)NC2=C3C=CNC3=NC=C2)N
Procedure, shortened: as §1

[13] = compound: C[C@H](Nc1ncnc2nc[nH]c12)c1cc2cccc(Cl)c2c(=O)n1-c1ccccc1 [duvelisib]
Procedure, shortened: as §1

[14] = compound: Cc1cc(Nc2cc(CN3CCOCC3)c3nc(C)c(Cc4ccc(Cl)cc4F)n3n2)n[nH]1 [gandotinib]
Procedure, shortened: as §1

[15] = compound: Cc1cc(Nc2cc(N3CCN(C)CC3)nc(Sc3ccc(NC(=O)C4CC4)cc3)n2)n[nH]1 [tozasertib]
Procedure, shortened: as §1

[16] = compound: Cc1ccc(-n2nc(C(C)(C)C)cc2NC(=O)Nc2ccc(OCCN3CCOCC3)c3ccccc23)cc1 [doramapimod]
Procedure, shortened: as §1

[17] = compound: Cc1ccc(NC(=O)c2ccc(CN3CC[C@H](N(C)C)C3)c(C(F)(F)F)c2)cc1Nc1nccc(-c2cncnc2)n1 [bafetinib]
Procedure, shortened: as §1

[18] = compound: Cc1cccc(CC(=O)N2CCc3c2ccc(-c2cn(C)c4ncnc(N)c24)c3F)n1
Procedure, shortened: as §1

[19] = compound: COc1cc2nc(-c3cc(F)ccc3O)nc(N[C@@H]3CNC[C@H]3C(C)(C)O)c2cc1OC
Procedure, shortened: as §1

[20] = compound: CS(=O)(=O)CCNCc1ccc(-c2ccc3ncnc(Nc4ccc(OCc5cccc(F)c5)c(Cl)c4)c3c2)o1 [lapatinib]
Procedure, shortened: as §1

UniProt O94761, sequence (O94761 whole entry, looked up): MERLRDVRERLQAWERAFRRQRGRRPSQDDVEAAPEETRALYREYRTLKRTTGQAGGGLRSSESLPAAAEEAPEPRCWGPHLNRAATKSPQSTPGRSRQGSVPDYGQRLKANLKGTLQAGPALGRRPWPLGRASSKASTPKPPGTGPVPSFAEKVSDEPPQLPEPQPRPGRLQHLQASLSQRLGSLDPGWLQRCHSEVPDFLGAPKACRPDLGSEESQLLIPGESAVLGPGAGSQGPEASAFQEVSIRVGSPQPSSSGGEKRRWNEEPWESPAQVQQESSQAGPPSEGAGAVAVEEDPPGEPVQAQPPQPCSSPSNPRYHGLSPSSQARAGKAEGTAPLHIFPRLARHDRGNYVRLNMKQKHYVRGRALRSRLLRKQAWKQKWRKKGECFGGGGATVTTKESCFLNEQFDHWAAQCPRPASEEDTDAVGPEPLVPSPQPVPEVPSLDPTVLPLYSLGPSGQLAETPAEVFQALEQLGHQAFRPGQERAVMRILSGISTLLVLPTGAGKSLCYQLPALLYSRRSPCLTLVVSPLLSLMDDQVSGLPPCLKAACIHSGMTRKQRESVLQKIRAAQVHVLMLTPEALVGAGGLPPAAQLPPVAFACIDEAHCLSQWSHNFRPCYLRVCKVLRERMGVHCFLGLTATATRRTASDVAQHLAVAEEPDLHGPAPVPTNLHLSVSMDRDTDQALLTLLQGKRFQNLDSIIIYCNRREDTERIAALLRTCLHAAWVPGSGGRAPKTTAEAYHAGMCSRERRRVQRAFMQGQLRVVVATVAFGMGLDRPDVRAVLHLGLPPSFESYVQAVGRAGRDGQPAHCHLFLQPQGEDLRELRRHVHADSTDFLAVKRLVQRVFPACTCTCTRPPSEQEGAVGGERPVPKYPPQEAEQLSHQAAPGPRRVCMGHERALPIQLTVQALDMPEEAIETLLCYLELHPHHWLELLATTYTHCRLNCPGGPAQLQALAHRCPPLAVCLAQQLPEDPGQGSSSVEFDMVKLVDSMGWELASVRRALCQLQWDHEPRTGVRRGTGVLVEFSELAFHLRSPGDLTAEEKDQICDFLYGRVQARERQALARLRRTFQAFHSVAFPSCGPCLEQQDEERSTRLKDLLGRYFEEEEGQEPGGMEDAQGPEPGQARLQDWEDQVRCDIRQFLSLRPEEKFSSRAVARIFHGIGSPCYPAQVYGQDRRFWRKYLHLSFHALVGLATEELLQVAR
UniProt Q8IYW5, sequence (Q8IYW5 whole entry, looked up): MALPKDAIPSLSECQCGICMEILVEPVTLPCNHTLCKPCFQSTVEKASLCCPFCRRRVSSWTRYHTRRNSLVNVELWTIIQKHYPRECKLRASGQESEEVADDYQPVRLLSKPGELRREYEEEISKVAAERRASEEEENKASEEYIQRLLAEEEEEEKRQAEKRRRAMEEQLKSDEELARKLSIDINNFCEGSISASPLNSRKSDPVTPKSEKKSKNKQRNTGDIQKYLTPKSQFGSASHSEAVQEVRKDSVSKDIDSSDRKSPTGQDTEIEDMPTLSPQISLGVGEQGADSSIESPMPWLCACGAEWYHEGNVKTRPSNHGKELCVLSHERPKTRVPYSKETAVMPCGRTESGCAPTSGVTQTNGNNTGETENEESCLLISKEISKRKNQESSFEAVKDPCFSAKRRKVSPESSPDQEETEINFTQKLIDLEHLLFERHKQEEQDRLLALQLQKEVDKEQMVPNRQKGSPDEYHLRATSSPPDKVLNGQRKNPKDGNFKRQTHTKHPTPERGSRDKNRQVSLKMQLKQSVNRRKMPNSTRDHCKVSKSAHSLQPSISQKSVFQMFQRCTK
UniProt Q9BVS4, sequence (Q9BVS4 whole entry, looked up): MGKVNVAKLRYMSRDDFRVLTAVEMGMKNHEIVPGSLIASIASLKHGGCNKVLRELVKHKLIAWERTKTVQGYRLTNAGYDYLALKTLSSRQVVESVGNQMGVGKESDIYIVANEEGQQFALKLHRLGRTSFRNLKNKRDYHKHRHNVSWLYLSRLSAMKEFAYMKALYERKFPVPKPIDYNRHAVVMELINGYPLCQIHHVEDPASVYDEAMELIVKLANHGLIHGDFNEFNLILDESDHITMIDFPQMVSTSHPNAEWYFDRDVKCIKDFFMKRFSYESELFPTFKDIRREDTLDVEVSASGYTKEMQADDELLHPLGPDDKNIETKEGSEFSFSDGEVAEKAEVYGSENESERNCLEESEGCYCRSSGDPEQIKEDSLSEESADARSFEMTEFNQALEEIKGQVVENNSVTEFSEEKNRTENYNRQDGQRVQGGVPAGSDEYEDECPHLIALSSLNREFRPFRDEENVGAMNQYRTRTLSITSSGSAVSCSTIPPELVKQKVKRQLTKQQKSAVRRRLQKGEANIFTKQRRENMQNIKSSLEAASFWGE
UniProt P18754, sequence (P18754 whole entry, looked up): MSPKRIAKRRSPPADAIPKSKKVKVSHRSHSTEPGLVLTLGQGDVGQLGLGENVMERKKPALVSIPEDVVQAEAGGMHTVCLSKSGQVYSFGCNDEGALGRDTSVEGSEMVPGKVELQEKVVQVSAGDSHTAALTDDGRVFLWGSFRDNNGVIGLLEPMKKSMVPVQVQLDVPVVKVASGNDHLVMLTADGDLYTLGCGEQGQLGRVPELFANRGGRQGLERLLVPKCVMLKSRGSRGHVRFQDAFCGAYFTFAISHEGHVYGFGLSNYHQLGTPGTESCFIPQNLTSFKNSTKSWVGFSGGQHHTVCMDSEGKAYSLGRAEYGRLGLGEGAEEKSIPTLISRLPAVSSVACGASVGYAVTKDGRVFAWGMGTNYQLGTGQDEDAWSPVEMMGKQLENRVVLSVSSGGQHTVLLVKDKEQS
UniProt Q13464, sequence (Q13464 whole entry, looked up): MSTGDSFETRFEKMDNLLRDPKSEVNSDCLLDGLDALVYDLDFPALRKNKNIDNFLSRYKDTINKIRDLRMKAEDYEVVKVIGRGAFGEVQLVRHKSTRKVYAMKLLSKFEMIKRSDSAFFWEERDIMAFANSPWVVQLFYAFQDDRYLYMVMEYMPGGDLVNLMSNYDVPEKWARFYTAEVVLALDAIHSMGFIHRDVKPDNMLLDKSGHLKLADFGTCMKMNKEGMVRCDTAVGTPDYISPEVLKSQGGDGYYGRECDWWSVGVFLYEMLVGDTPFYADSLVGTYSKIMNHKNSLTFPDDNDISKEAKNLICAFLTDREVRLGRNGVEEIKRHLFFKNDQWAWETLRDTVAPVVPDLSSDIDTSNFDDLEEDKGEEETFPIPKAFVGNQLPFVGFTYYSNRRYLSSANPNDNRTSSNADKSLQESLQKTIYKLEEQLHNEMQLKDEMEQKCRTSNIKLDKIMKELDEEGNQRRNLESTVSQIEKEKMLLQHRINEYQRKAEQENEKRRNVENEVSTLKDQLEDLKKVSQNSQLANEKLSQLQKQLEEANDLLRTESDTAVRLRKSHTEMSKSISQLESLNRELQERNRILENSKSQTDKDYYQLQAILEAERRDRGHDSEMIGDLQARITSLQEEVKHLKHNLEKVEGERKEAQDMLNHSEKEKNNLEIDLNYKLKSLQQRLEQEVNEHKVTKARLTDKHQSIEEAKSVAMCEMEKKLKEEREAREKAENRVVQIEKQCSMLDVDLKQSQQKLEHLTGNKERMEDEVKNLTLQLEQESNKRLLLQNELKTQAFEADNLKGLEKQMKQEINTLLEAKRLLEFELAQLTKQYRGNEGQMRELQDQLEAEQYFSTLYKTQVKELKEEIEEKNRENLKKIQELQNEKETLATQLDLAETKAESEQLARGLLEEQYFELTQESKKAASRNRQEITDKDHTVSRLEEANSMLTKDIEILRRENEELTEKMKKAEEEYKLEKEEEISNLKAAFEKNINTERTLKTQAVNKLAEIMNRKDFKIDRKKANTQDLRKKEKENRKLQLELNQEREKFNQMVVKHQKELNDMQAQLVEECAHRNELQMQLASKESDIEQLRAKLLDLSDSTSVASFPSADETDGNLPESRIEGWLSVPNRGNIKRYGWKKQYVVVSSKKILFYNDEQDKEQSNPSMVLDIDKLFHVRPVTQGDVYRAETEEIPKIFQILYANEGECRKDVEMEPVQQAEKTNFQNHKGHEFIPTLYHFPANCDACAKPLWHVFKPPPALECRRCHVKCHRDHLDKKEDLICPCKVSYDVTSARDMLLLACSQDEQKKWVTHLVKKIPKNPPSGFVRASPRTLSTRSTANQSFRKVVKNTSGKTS
UniProt Q9H974, sequence (Q9H974 whole entry, looked up): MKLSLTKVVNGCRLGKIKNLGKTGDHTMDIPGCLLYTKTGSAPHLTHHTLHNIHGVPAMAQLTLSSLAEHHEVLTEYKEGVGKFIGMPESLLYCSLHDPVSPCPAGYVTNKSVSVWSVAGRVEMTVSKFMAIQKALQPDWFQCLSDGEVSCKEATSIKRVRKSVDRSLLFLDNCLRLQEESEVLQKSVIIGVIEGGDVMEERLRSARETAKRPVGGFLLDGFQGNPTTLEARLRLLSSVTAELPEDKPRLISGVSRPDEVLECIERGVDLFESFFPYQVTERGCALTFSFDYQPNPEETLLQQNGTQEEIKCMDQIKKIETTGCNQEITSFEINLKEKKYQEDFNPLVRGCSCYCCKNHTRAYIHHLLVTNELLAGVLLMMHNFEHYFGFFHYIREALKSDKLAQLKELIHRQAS

Row | Target | log2 fold change [1] | log2 fold change [2] | log2 fold change [3] | log2 fold change [4] | log2 fold change [5] | log2 fold change [6] | log2 fold change [7] | log2 fold change [8] | log2 fold change [9] | log2 fold change [10] | log2 fold change [11] | log2 fold change [12] | log2 fold change [13] | log2 fold change [14] | log2 fold change [15] | log2 fold change [16] | log2 fold change [17] | log2 fold change [18] | log2 fold change [19] | log2 fold change [20]
1 | RECQL4 (UniProt O94761) | 0.042 | -0.045 | 0.104 | 0.049 | -0.02 | 0.023 | 0.056 | 0.028 | 0.065 | -0.032 | -0.079 | -0.039 | 0.061 | -0.472 (active) | -0.014 | 0.029 | -0.099 | 0.146 |  | 
2 | RIOK2 (UniProt Q9BVS4) | -0.021 | -0.098 | 0.438 (active) | 0.105 | 0.127 | -0.025 | 0.029 | -0.005 | -0.011 | 0.269 | 0.047 | -0.028 | 0.016 | 0.829 (active) | -0.011 | -0.028 | 0.093 | -0.012 | -0.051 | -0.032
3 | RCC1 isoform 2 (UniProt P18754) | 0.012 | -0.168 | 0.018 | 0.055 | -0.007 | 0.006 | 0.151 | 0.006 | -0.003 | 0.009 | -0.063 | -0.019 | 0.017 | -0.066 | 0.011 | -0.017 | -0.01 | 0.034 | -0.017 | -0.018
4 | SAMD4A (UniProt Q9UPU9) | 0.039 | -0.428 | -0.01 | 0.001 | 0.04 | 0.009 | -0.032 |  |  | 0.047 | -0.041 | -0.064 | -0.046 | -0.036 | 0.088 | 0.019 | -0.215 | 0.101 | 0.035 | 0.282
5 | ROCK1 (UniProt Q13464) | 0.004 | 0.013 | -0.029 | -0.02 | 0.039 | -0.004 | -0.019 | -0.045 | -0.004 | -0.021 | 0.011 |  | 0.006 | -0.04 | 0.027 | -0.025 | -0.016 | 0.031 | 0.022 | -0.003
6 | QTRT2 isoform 4 (UniProt Q9H974) | -0.105 | 0.003 | 0.018 | -0.014 | 0 | -0.018 | -0.044 | 0.016 | 0.031 | -0.037 | -0.018 | -0.297 (active) | -0.008 | 0.185 | 0.003 | -0.029 | -0.089 | 0.256 (active) | 0.008 | -0.016
7 | RNF168 (UniProt Q8IYW5) | 0.037 | -0.03 | 0.068 | -0.026 | -0.03 | -0.046 | -0.102 | -0.078 | 0.079 | 0.063 | 0.027 | -0.015 | 0.037 | 0.002 | -0.088 | -0.008 | -0.212 | -0.036 | -0.043 | -0.034
8 | SEC24D isoform 2 (UniProt O94855) | -0.012 | -0.018 | 0.002 | 0.012 | -0.008 | 0.029 | -0.163 | 0.005 | 0.006 | -0.03 | 0 | 0.031 | 0.017 | -0.02 | 0.005 | 0 | -0.026 | -0.019 | 0.006 | 0.016

Source: the supplement of paper PMC10849652
